From PubChem BioAssay
Active and inactive are the calls of the source.

Legend:
[1] = target: Albumin (Bos taurus) (UniProt P02769); test: bovine serum albumin binders on microarray, profiling panel, artefact control for SMM control protein annotation, biochemical, small-molecule microarray, Alexa647 label, 635/667 nm fluorescence (AID 1118); settings: BSA-A647 binding, fluorescence 635 nm, higher = more signal;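 further: score merges 667 nm emission intensity and signal-to-noise per printed compound spot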
[2] = small-molecule microarray binders of probe aXIP, primary screen, biochemical, NeuroSMM set, 635/667 nm fluorescence (AID 1119); settings: higher = more signal, called active from +8 up or from −8 down;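 further: probe is the protein aXip251-270 applied at 1 µg/mL to compound-printed slides; binding of probe to printed compounds measured as 667 nm fluorescence plus signal to noise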
[3] = small-molecule binders of probe aNOTCH3, primary screen, biochemical, small-molecule microarray, 635/667 nm fluorescence (AID 1120); settings: higher = more signal;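 further: probe is a biotin-tagged antibody raised against NOTCH3 rather than NOTCH3 protein; score merges spot fluorescence near 667 nm with spot signal to noise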
[4] = small-molecule binders of probe aNOTCH2, primary screen, biochemical, small-molecule microarray, 635/667 nm fluorescence (AID 1121); settings: higher = more signal;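 further: score merges feature fluorescence read at 667 nm with its signal to noise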
[5] = target: Carbonic anhydrase 2 (Homo sapiens) (UniProt P00918); test: CAII small-molecule binders, profiling panel, biochemical, small-molecule microarray, Alexa647-labelled CAII (AID 1122); settings: CAII-A647 binding fluorescence, higher = more signal
[6] = COS7 lysate on small-molecule microarray, probe aHis, 635 nm (AID 1123); settings: COS7 cell lysate, fluorescence, higher = more signal;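 further: z-score combines 667nm fluorescence intensity with signal-to-noise per printed compound spot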
[7] = compound binding in COS7 lysate, probe aLAP1, primary screen, cell lysate, small-molecule microarray (AID 1124); settings: probe aLAP1, fluorescence, higher = more signal;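 further: lysate comes from COS7 cells expressing LAP1 and is applied at 0.3 µg/mL; score merges spot fluorescence near 667 nm with signal-to-noise over triplicate slides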
[8] = test system: Sam68 (KHDRBS1); test: Sam68 small-molecule binders, primary screen, biochemical, small-molecule microarray, 635 nm fluorescence (AID 1125); settings: small-molecule microarray binding, higher = more signal;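 further: score merges 667 nm channel intensity with signal to noise over triplicate slides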
[9] = test system: Chordin-like protein 2 (CHRDL2); test: CHRDL2 small-molecule binders, primary screen, biochemical, small-molecule microarray, 635 nm fluorescence (AID 1126); settings: small-molecule microarray binding, fluorescence 635 nm; higher = more signal;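 further: printed compound slides probed with Chrdl2 protein at 4 µg/mL for 1 h at 4 C; score merges 667 nm emission intensity with signal to noise over three replicate slides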
[10] = target: Concanavalin-A (Canavalia ensiformis) (UniProt P02866); test: ConA small-molecule binders, primary screen, artefact control for SMM control protein annotation, biochemical, small-molecule microarray, Alexa647 label, 635 nm (AID 1127); settings: ConA-A647 binding fluorescence, higher = more signal;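 further: z combines 667 nm emission intensity with signal-to-noise across three replicate slides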
[11] = anti-His antibody binders, primary screen, artefact control for SMM control protein annotation, biochemical, small-molecule microarray, 635 nm fluorescence (AID 1128); settings: anti-His Alexa647 antibody binding, higher = more signal;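 further: score merges feature fluorescence with signal-to-noise for each printed compound spot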
[12] = test system: Human papillomavirus type 1a E7 protein (residues 1-88); test: HPV1a E7 small-molecule binders, primary screen, biochemical, small-molecule microarray, residues 1-88, 635 nm (AID 1129); settings: small-molecule microarray binding, fluorescence 635 nm; higher = more signal
[13] = target: Focal adhesion kinase 1 (Homo sapiens) (UniProt Q05397); test: small-molecule microarray binders of FAK, primary screen, biochemical, 635/667 nm fluorescence, BSA, DTT (AID 1130); settings: PTK2 binding, 635 nm fluorescence, higher = more signal;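 further: composite of spot emission at 667 nm and signal to noise over triplicate slides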
[14] = test system: Fibrinogen (Alexa647-labelled); test: fibrinogen binders on compound microarrays, profiling panel, artefact control for SMM control-protein annotation, biochemical, small-molecule microarray, 635/667 nm fluorescence (AID 1131); settings: fibrinogen-A647 binding fluorescence, higher = more signal;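 further: z-score merges 667 nm fluorescence with per-spot signal-to-noise over triplicate slides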
[15] = target: Follistatin (Homo sapiens) (UniProt P19883); test: follistatin binders on small-molecule microarrays, primary screen, biochemical, small-molecule microarray, 635/667 nm fluorescence (AID 1132); settings: FST binding, 635 nm fluorescence, higher = more signal
[16] = target: Fibroblast growth factor 2 (Homo sapiens) (UniProt P09038); test: FGF2 binders on small-molecule microarrays, primary screen, biochemical, small-molecule microarray, 635/667 nm fluorescence (AID 1133); settings: small-molecule microarray binding, FGF2, fluorescence 635/667; higher = more signal
[17] = mitochondrial membrane potential change in A549 cells, profiling panel, cell-based, JC-1 fluorescence, basal, 24 h, 100 nL (AID 1138); settings: higher = more signal;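 further: A549 lung adenocarcinoma cells under basal conditions with no added stimulus; test concentration not given here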
[18] = test system: Lefty1; test: Lefty1 binders on small-molecule microarrays, primary screen, biochemical, small-molecule microarray, 635/667 nm fluorescence (AID 1139); settings: small-molecule microarray binding, fluorescence 635/667; higher = more signal
[19] = test system: wheat germ agglutinin (Triticum aestivum), Alexa647-labelled; test: wheat germ agglutinin binders on compound microarrays, profiling panel, artefact control for SMM control-protein annotation, biochemical, small-molecule microarray, 635/667 nm fluorescence (AID 1140); settings: WGA-A647 binding, 635 nm fluorescence, higher = more signal;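 further: score merges 667 nm feature emission with signal to noise over triplicate slides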
[20] = target: Luciferin 4-monooxygenase (Photinus pyralis) (UniProt P08659); test: firefly luciferase enzyme inhibitors, primary screen, biochemical, luminescence, purified enzyme, 2006 set (AID 1141); settings: SteadyGlo luminescence, 30 min, higher = more signal, called active from +8 up or from −8 down;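 further: cell-free assay with purified firefly luciferase at 100 ng per well in PBS; test concentration not given here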
Sequence of Luciferin 4-monooxygenase (Photinus pyralis) (P08659 whole entry, looked up): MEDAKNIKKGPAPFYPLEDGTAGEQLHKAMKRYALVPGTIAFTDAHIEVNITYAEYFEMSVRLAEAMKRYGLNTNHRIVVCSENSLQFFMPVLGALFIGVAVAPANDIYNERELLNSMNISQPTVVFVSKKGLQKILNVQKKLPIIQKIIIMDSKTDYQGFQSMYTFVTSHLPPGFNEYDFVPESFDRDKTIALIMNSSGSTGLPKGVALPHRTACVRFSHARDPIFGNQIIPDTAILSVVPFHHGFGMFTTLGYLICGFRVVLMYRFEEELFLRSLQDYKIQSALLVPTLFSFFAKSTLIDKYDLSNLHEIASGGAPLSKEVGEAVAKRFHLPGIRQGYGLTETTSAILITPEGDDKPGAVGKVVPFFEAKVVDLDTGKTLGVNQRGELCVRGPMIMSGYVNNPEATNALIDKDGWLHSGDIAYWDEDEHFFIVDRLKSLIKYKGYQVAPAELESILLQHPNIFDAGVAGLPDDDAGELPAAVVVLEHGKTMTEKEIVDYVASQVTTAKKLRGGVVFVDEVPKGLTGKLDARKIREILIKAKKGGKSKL

Sequence of Focal adhesion kinase 1 (Homo sapiens) (Q05397 whole entry, looked up): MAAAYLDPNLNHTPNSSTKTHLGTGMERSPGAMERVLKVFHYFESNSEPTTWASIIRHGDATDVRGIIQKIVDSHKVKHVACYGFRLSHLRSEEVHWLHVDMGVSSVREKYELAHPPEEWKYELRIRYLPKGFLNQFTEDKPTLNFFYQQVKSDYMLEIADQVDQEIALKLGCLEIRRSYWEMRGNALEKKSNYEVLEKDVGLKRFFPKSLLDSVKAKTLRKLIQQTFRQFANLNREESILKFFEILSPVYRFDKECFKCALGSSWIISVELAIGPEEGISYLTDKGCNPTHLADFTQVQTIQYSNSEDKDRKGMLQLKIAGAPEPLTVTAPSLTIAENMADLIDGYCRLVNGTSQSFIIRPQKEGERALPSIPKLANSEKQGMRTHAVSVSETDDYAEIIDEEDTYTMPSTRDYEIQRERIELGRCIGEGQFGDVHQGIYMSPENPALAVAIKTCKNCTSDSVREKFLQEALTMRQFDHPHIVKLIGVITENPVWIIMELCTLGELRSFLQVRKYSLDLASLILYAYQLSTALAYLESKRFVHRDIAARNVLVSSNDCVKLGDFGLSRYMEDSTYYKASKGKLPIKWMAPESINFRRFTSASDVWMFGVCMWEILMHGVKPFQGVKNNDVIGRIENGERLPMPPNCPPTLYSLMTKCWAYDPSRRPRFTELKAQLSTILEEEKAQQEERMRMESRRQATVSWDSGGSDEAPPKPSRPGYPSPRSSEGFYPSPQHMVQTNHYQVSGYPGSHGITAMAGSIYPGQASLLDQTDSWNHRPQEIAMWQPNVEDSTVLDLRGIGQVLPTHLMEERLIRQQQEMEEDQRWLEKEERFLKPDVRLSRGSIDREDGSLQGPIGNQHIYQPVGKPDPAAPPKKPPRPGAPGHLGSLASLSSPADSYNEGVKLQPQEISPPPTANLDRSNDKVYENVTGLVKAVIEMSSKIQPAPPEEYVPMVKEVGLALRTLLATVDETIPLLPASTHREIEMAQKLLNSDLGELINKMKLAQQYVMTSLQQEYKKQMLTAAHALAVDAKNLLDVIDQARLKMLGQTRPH
Sequence of Follistatin (Homo sapiens) (P19883 whole entry, looked up): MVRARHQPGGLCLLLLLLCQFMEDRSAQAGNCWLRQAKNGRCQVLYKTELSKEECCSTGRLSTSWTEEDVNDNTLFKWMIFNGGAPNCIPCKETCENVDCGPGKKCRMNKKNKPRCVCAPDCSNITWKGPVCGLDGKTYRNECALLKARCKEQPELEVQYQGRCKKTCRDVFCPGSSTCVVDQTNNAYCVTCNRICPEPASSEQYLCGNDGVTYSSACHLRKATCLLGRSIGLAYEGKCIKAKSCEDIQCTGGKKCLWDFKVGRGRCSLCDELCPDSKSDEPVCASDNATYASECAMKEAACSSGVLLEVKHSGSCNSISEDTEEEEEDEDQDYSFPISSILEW
Sequence of Albumin (Bos taurus) (P02769 whole entry, looked up): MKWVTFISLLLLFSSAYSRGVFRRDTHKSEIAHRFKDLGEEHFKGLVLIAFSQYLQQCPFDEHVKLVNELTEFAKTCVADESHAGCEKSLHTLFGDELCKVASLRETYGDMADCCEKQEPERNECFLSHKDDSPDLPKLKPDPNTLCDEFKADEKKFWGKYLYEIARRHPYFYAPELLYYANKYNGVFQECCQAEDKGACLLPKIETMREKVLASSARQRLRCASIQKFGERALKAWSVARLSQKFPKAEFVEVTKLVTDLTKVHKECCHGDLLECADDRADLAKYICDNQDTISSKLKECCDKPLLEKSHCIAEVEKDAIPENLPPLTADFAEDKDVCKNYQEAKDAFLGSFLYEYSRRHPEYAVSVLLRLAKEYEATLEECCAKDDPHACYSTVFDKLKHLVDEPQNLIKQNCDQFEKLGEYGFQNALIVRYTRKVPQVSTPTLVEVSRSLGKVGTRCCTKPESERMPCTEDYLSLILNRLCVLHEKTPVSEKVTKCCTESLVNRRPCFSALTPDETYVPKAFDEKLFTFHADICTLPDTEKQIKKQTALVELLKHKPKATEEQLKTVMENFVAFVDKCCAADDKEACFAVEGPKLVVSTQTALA
Sequence of Concanavalin-A (Canavalia ensiformis) (P02866 whole entry, looked up): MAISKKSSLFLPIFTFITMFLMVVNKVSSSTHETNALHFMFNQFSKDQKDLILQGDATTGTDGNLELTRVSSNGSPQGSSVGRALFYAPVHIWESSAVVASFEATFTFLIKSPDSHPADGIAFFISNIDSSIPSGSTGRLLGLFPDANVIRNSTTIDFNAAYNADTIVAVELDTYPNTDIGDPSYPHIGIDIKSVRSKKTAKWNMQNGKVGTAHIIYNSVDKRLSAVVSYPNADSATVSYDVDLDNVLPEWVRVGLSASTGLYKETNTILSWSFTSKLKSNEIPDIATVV
Sequence of Fibroblast growth factor 2 (Homo sapiens) (P09038 whole entry, looked up): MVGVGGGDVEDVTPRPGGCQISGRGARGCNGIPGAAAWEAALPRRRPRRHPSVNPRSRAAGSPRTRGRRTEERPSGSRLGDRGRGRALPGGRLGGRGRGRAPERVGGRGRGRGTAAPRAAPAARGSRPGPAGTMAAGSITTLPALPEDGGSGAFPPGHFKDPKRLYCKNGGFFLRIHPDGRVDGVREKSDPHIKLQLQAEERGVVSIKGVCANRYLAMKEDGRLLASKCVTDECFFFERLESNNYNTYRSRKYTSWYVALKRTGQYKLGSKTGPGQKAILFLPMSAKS

Row | SMILES | composite z-score [1] | composite Z-score [2] | composite z-score [3] | composite z-score [4] | composite z-score [5] | composite z-score [6] | composite z-score [7] | composite z-score [8] | composite z-score [9] | composite z-score [10] | composite z-score [11] | composite z-score [12] | composite z-score [13] | composite z-score [14] | composite z-score [15] | composite z-score [16] | z-score [17] | composite z-score [18] | composite z-score [19] | z-score [20]
1 | COC(=O)[C@@]1(CCS(=O)(=O)c2ccccc2)N=C(c2ccc(OCCCO)cc2)O[C@H]1c1ccccc1CN=[N+]=[N-] | -0.307 | 0.559 (inactive) | 0.0807 | 0.0657 | 0.691 | 2.4 | 0.372 | 1.34 | -0.149 | 1.08 | 2.29 | 1.19 | 1.46 | 0.755 | 1.31 | 0.55 | -0.229 | 0.279 | 1.01 | -0.282 (inactive)
2 | CC(C)CNC(=O)[C@@]1(Cc2ccccc2I)c2ccccc2C(=O)N(C2CCCCC2)[C@H]1c1ccc(CO)cc1 | 0.82 | 2.21 (inactive) | -0.139 | -0.0432 | 0.619 | 2.1 | 2.06 | 0.342 | 0.133 | 0.565 | 1.57 | 1 | 0.321 | 0.348 | 0.0932 | 0.99 | 1.57 | -0.104 | 0.84 | 0.258 (inactive)
3 | CCC(CC)C(O)C1C=CC2C(=O)NC(=O)C2N1Nc1ccc(Cl)cc1Cl (stereo not given) | 0.869 | 0.818 (inactive) | 0.237 | 0.0333 | 0.654 | 2.18 | 1.02 | 0.887 | -0.381 | 1.06 | 1.66 | 1.18 | 0.383 | 0.952 | 1.14 | -0.0832 | -0.00434 | 0.359 | 0.788 | -0.533 (inactive)
4 | Cc1ccc(S[C@]2(C(=O)NCCCN(C)C)CC(=O)N(Cc3ccccc3C(F)(F)F)[C@@H]2c2ccc(CO)cc2)cc1 | 0.54 | -0.676 (inactive) | -0.0639 | -0.0013 | 0.211 | 0.0645 | -0.41 | 0.0809 | -0.327 | -1.48 | -1.09 | -0.935 | -0.157 | 0.109 | -0.85 | -0.45 | 0.566 | -0.853 | 0.427 | -0.903 (inactive)
5 | CCCC[C@H]1OB(O)C[C@H]2C1=C(COC)C[C@H]1C(=O)N(C)C(=O)[C@H]12 | -0.126 | -0.618 (inactive) | -0.0328 | -0.201 | 0.39 | 0.502 | 0.0459 | 0.462 | 0.245 | 0.744 | 0.415 | -0.292 | 0.18 | 0.144 | 0.824 | 0.846 | 0.145 | 0.896 | 0.631 | -0.656 (inactive)
6 | CN(C)CCCCCCNC(=O)[C@@H]1C[C@@H]2C(=O)N[C@@H](Cc3ccccc3)C(=O)N2[C@@H]1c1ccc(O)cc1 | -0.0568 | 0.675 (inactive) | 0.299 | -0.0276 | 0.425 | 1.58 | -0.453 | 1.31 | 1.41 | 1.21 | 2.45 | 1.23 | 0.303 | 0.493 | 1.44 | 1.63 | -1.06 | 1.67 | 0.715 | 0.205 (inactive)
7 | C=CCNC(=O)[C@H]1[C@@H]2C(=O)O[C@@H](c3ccccc3)[C@@H](c3ccccc3)N2[C@@H](c2ccccc2OCCO)[C@]12C(=O)Nc1ccc(C#CCCO)cc12 | -0.066 | 0.313 (inactive) | -0.214 | -0.137 | 0.423 | 1.06 | 0.0894 | -0.0891 | -0.0022 | 0.801 | 1.12 | -0.231 | 0.191 | -0.205 | 0.0804 | 2.05 | 0.582 | -0.376 | -0.0387 | -0.412 (inactive)
8 | CCOC(=O)C[C@H]1[C@H](OC(=O)c2ccc(C(=O)c3ccccc3)cc2)[C@@H](NC(=O)c2ccc3ccccc3n2)c2cc(OCCCO)ccc2N1C(=O)c1ccccc1 | 0.583 | -0.12 (inactive) | 0.0488 | -0.0646 | 0.249 | 0.994 | 0.545 | 1.29 | -0.322 | 1.12 | -0.0053 | 0.924 | 0.0305 | 0.807 | 0.559 | 0.674 | 0.332 | 1.63 | 0.761 | 0.393 (inactive)
9 | CC(C)C[C@@H]1NC(=O)[C@@H]2C[C@H](C(=O)O)[C@H](c3cccc(OCCO)c3)N2C1=O | -0.494 | -0.303 (inactive) | -0.204 | -0.164 | 0.673 | 1.78 | 0.283 | -0.0754 | 0.707 | 0.684 | 2.29 | -0.312 | -0.176 | -0.0031 | 0.495 | 0.89 | -0.0906 | -0.375 | 0.275 | -0.291 (inactive)
